High-throughput results (PubChem BioAssay)
SKKanGAS inh – SKKanGAS growth inhibition | S. pyogenes SKKanGAS, kanamycin growth, BacTiter-Glo, 6 h | inhibition, % at 7.5 µM | 1.3% of 300,000 active | AID 1662;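 active = mean replicate score, as percent of positive control median, at least 50; inconclusive = mean below 50 but one replicate at or above 50; inactive = mean and every replicate below 50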;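 also: strain carries kanamycin resistance gene driven by streptokinase promoter and grows in 40 µg/ml kanamycin; loss of luminescence reflects streptokinase promoter inhibition or plain growth inhibition; 0% = median of DMSO wells and 100% = positive control at its reference dose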
Beta cell apopt – beta cell apoptosis inhibition; INS-1E cytokine-induced death, ATP luminescence, 48 h; percent of positive-control rescue, neutral wells zero; protection from apoptosis, % (concentration not given with the values); 0.8% of 300,000 active;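 active = Every replicate reaches about 75%, or at least half do and their mean reaches it too, limit read from the data; inconclusive = At least half of replicates reach the limit but their mean does not; inactive = Under half of replicates reach the limit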;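 also: 0% = cytokine-treated negative control wells and 100% = positive control rescue; higher means more ATP so stronger rescue from cytokine killing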
PP5 primary – PP5 (human) phosphatase inhibition; inhibition, % at 6.7 µM; AID 1987; P53041; 0.18% of 320,000 active; purified PP5c, OMFP substrate fluorescence;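 active = inhibition above the campaign's mean inhibition across all tested compounds plus 3 SD, cut at about 9.5% in these data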;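 also: 0% = DMSO only and 100% = 100 µM cantharidin control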
CSC inhib – blocks cancer stem cells | 1.1% of 300,000 active | inhibition, % at 7.5 µM | AID 2717 | cancer stem cell-like cells viability, luminescence; in the data active = inhibition above about 75%; inconclusive = no clear call, values can overlap the other calls; tested in HMLE shEcad cells
PP1 inh – PP1-alpha (human) inhibition in PP5 counter-screen | AID 2235 | 0.9% of 320,000 active | purified PP1alpha, OMFP fluorescence | inhibition, % at 6.7 µM;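 active = inhibition above the mean inhibition of all tested compounds plus 3 SD, computed separately for each screening campaign, cut at about 15% in these data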
Target sequence (P62136 whole entry, looked up): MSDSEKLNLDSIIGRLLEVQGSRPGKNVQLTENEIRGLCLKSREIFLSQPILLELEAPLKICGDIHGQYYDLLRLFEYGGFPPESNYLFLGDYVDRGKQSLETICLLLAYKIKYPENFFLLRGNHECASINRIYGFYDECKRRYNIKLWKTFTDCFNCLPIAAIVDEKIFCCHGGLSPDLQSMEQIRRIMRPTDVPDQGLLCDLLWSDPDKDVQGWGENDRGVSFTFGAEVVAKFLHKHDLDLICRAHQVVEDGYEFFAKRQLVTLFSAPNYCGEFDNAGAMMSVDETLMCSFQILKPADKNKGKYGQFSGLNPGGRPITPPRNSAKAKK
PP1 inh confirm – human PP1 phosphatase inhibition, confirmation; shares compounds with PP1 inh; purified PP1alpha, OMFP substrate fluorescence; inhibition, % at 6.7 µM; 52% of 1,900 active;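 active = mean PP1 inhibition above a set limit taken from the earlier primary screen, cut at about 15% in these data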
PP5 inh counter – counter-screen for PP1 inhibitors: human PP5 phosphatase inhibition; purified PP5c, OMFP fluorescence; inhibition, % at 6.7 µM; shares compounds with PP1 inh; 4% of 1,900 active;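 active = mean PP5 inhibition over triplicate wells above about 9.5% taken from the earlier PP1 screen, limit read from the data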
* = called active by the depositor; ? = inconclusive; . = no result shown. Compounds with a hit are over-represented: about 3.1% of the library has one in this group of screens.

SMILES	SKKanGAS inh	Beta cell apopt	PP5 primary	CSC inhib	PP1 inh	PP1 inh confirm	PP5 inh counter
Cc1nn(-c2ccccc2)c(N2CCCC2)c1/C=N/NC(=O)c1ccccc1O	5	0	6	3	3	.	.
COc1ccc(CNC[C@@H](CCCCN(C)Cc2ccc(OC)cc2)N2C[C@H](c3ccccc3)N(CCc3ccc(Cl)c(Cl)c3)C(=O)C2=O)cc1	13	99*	5	107*	39*	13	-1
O=C(CCN1C(=O)/C(=C\c2ccccc2F)SC1=S)Nc1ccc(C(=O)O)c(O)c1	8	3	4	-5	20*	20*	2
O=C(c1cccs1)N1N=C(c2ccccc2)CC1c1ccccc1O (stereo not given)	15	6	-5	4	25*	19*	-3
O=C(CSc1nc2nn(-c3ccccc3)c(=O)c-2c2n1CCCCC2)NCCCc1ccccc1	11	-4	3	-16	0	.	.
CSc1nsc(SCC(=O)Nc2nc3ccc(C)cc3s2)n1	0	-12	0	1	26*	19*	-5
CC(C)(C)C(=O)N1CCN(c2ccc([N+](=O)[O-])c(-n3nc(-c4ccccc4)c4ccccc4c3=O)c2)CC1	13	11	3	7	22*	11	5
O=C(Nc1ccccn1)c1cc2cc([N+](=O)[O-])ccc2s1	20	-6	-2	1	21*	18*	-4
Cc1cccc([C@@H]2[C@@H]3C(=O)N(Cc4ccccc4)C(=O)[C@@H]3[C@]3(CC(C)C)C(=O)N(c4cccc(F)c4)C(=O)N23)c1	-1	4	8	-3	0	.	.
Cc1ccc(NC(=O)c2cc(-c3ccco3)nc3ccccc23)cc1S(=O)(=O)N1CCOCC1	10	5	1	-7	23*	24*	3
Cc1ccc(Nc2cc(C)nn2-c2nc(C)cc(=O)[nH]2)cc1	92*	98*	3	93*	26*	20*	1
CCOc1cc(C2Nc3cccc4cccc(c34)N2)ccc1O	14	7	4	-1	24*	2	8
CCOc1ccc(Br)cc1CC(=O)O	4	.	-2	-10	0	.	.
O=C(Cc1ccccc1)N/N=C/c1ccccc1OCc1ccc(Cl)cc1	19	12	3	22	21*	-1	2
CC(=O)N(c1ccccc1)C1CCCC1	1	-5	-2	-9	-1	.	.
Cc1ccc(Nc2cc(C)nc(NCc3ccccc3)n2)cc1	0	105*	5	?	18*	4	4
Cc1ccc(OCC(=O)Nc2ccc3c(c2)C(=O)NC3=O)c(C)c1	9	3	0	-3	-2	.	.
CN(C)c1ccc(NC(=O)C(=O)C2C(=O)Nc3ccccc32)cc1 (stereo not given)	-7	-5	1	-6	21*	1	-1
S=c1[nH]nc(C2CCCCC2)n1/N=C/c1ccccc1Cl	18	.	1	.	5	.	.
O=C(NCc1ccc2c(c1)OCO2)C12CN(Cc3ccccc3)CC1C(c1cccc([N+](=O)[O-])c1)=NO2 (stereo not given)	11	40	2	9	25*	12	-2
CN1CCN(C(c2ccc(C(F)(F)F)cc2)c2cc(Cl)c3cccnc3c2O)CC1 (stereo not given)	104*	100*	5	110*	21*	2	-3
O=C(Oc1ccc(/C=N/Nc2ccccc2)cc1)c1ccccc1	12	2	2	21	21*	8	-3
C/C=C\C=C/C(=O)Nc1cccc(C2=NOC3(C2)C[C@@H](C(N)=O)N(C(=O)COc2ccc(Cl)cc2)C3)c1 (stereo not given in full)	15	0	3	8	19*	-2	-4
NC(=O)CC(NC(=O)Cc1ccc(Br)cc1)c1ccc(NCCc2cccc(F)c2)c([N+](=O)[O-])c1 (stereo not given)	-1	-7	1	-10	18*	23*	-4
COc1ccc2oc3ccccc3c(=O)c2c1	1	2	3	4	2	.	.
SMILES	SKKanGAS inh	Beta cell apopt	PP5 primary	CSC inhib	PP1 inh	PP1 inh confirm	PP5 inh counter
O=C(Nc1nnc(-c2ccc3c(c2)CCCC3)o1)c1ccc(Cl)cc1Cl	96*	-3	1	68	32*	26*	-4
Cc1nn(-c2ccccc2)c2nc(-c3cccs3)cc(C(=O)NN)c12	8	8	3	24	1	.	.
CCCc1[nH]c2ccc(C(=O)OC)cc2c1CCC	0	-2	7	16	-2	.	.
CCOc1cccc(C2C(C(=O)c3ccc(C)o3)=C(O)C(=O)N2c2nccs2)c1 (stereo not given)	25	4	-1	10	22*	11	0
O=C(NCCC1CCCCN1S(=O)(=O)c1ccc(Cl)cc1)C(=O)NCc1cccnc1 (stereo not given)	-4	1	2	14	52*	-3	-1
COc1cccc(N=Nc2ccc(O)c3ncccc23)c1	79*	104*	4	123*	27*	23*	-1
COCCCNC(=O)c1c[nH]c2ccc(S(=O)(=O)N3CCc4ccccc43)cc2c1=O	9	-3	1	14	5	.	.
O=C(O)c1ccc(C[n+]2c(-c3ccccc3)csc2Nc2ccccc2)cc1	8	3	3	12	3	.	.
CSCc1cc(N(C)C)nc(SCc2ccc(Cl)c(Cl)c2)n1	-3	1	1	17	22*	10	-2
CCOC(=O)N1CCC(c2cc(=O)n3[nH]c(C)c(-c4ccc(F)cc4)c3n2)CC1	6	.	3	24	19*	13	-1
CCC(=O)NC(NC(=S)Nc1ccccc1Br)C(Cl)(Cl)Cl (stereo not given)	2	-1	1	-1	0	.	.
NC(N)=N/N=C/c1ccc(OCc2ccc(Cl)cc2)cc1	28	.	1	.	21*	1	-4
O=c1[nH]c(CN2CCN(c3ncccn3)CC2)nc2c(Br)cc(Br)cc12	14	5	-2	28	-1	.	.
Oc1c(C(c2ccccn2)N2CCCCC2)cc(Cl)c2cccnc12 (stereo not given)	54*	26	5	70	75*	73*	3
